# A selection: hits, their analogues and other compounds. The true share with any hit is near 4.8%.
# hgDAF12 agonist = agonists of H. glycines DAF-12 nuclear receptor | HEK293 GAL4-hgDAF12 UAS-luciferase reporter, agonist luminescence; normalized to butyrate control | activation, % at 6.8 µM | actives 1.8% (n = 370,000) | AID 687014;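 active = activation above a cutoff set at the mean of all screened compounds plus 3 SD, cut at about 10% in these data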
# DAX1 inh-1 = NR0B1 (DAX1) inhibition; actives 0.99% (n = 340,000); inhibition, % at 6.75 µM; P51843; HEK293 Gal4-DAX1 luciferase reporter, luminescence; AID 504766;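 active = inhibition above the mean over all tested compounds plus 3 SD, cut at about 4.2% in these data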;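 note: inhibition shows as a rise in luminescence from relieved DAX1 repression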
# Target sequence (P51843 207-470 limits assumed): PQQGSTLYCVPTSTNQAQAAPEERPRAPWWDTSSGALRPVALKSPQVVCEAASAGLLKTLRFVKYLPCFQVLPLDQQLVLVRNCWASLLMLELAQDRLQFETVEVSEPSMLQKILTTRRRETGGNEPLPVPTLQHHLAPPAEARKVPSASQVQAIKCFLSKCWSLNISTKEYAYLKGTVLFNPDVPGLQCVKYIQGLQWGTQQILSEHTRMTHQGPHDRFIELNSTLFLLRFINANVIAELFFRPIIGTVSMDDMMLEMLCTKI
# ssDAF12 agonist = activates DAF-12 receptor from parasite S. stercoralis | HEK293 ssDAF-12/GRIP1 lit1-tk-luc reporter, luminescence; % of 3 µM dafachronic acid response | activation, % at 6.8 µM | actives 1% (n = 370,000) | AID 652126;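 active = activation above the mean over all tested compounds plus 3 SD, cut at about 0.9% in these data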
# DAX1 inh-2 = DAX1 (NR0B1) inhibition, primary screen; HEK293T StAR-luciferase reporter, SF-1/DAX-1 repression relief; inhibition, % at 6.8 µM; actives 1.1% (n = 370,000);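 active = inhibition above the mean over all tested compounds plus 3 SD, cut at about 3.6% in these data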;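 note: higher inhibition means more luminescence from relief of DAX-1 repression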
# hcDAF-12 act = activates DAF-12 receptor from parasite H. contortus | HEK293 hcDAF-12 lit1-tk-luc reporter, luminescence; 0% DMSO, 100% Δ7-dafachronic acid | activation, % at 6.8 µM | actives 1.4% (n = 370,000) | AID 652067;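 active = activation above the mean of all tested compounds plus 3 SD, cut at about 5.5% in these data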
# NR1D1 modulator = modulators of human Rev-erb alpha DNA binding. P20393. Rev-erbα–FITC-DNA binding, fluorescence polarization, 90 min. activity, % at 10 µM. actives 0.79% (n = 370,000). AID 1259318;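 active = activity above about 14%, limit read from the data; passing the limit was not always enough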
# hgDAF12 ag = hgDAF-12 agonism, confirmation assay; shares compounds with hgDAF12 agonist; HEK293 GAL4-hgDAF12 luciferase reporter, agonist mode; percent of butyrate response; activation, % at 6.8 µM; actives 80% (n = 3,300);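 active = mean activation over triplicate wells above the hit cutoff derived from the earlier primary screen, cut at about 11% in these data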
# LXRb DAF12 ctr = activates human LXR-beta, counter-screen for DAF-12 agonists. AID 743051. 3,300 tested, under 10 active. HEK293 Gal4-LXR luciferase reporter, 24 h. activation, % at 6.8 µM. shares compounds with hgDAF12 agonist;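 active = mean activation of the triplicate above a set limit carried over from the primary screen, none filed active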
# Hits are given with their value; i = inactive; nt = no result given.
SMILES,hgDAF12 agonist,DAX1 inh-1,ssDAF12 agonist,DAX1 inh-2,hcDAF-12 act,NR1D1 modulator,hgDAF12 ag,LXRb DAF12 ctr
O=C(NN/C(=N/S(=O)(=O)c1ccc(Cl)cc1)c1ccccc1)c1ccc(O)cc1,16,i,i,i,i,i,i,i
CC1=CC(=C2C(=O)c3ccccc3C2=O)C=C(C)N1Cc1ccco1,15.7,i,i,i,i,i,12.7,i
O=C(/C=C/c1ccccc1Cl)Nc1cccnc1,19,i,i,i,i,i,21,i
O=C(COC(=O)Cc1ccccc1[N+](=O)[O-])NCc1ccc(F)cc1,i,i,i,i,i,i,nt,nt
CC1=C(C(=O)Nc2ccccn2)C(c2ccc(Cl)cc2Cl)NC(=S)N1 (stereo not drawn),i,i,i,i,i,i,nt,nt
CC(Oc1ccc(C(=O)NCCc2ccccc2)cc1)C(=O)O (stereo not drawn),i,i,i,i,i,i,nt,nt
C/C(=N\NC(=O)c1ccn(C)n1)c1cccc(NC(=O)c2ccc(C)s2)c1,14.5,i,i,i,i,i,i,i
COc1cccc(C(=O)Nc2ccc(C(F)(F)F)n(C)c2=O)c1,18.0,i,i,i,6.3,i,14.3,i
CN1CCN(c2ccc(NC(=O)c3cccs3)cc2)CC1,15.0,5.7,i,4.3,i,i,12.2,i
O=C(COC(=O)/C=C/c1ccc([N+](=O)[O-])cc1)Nc1ccc(F)cc1,i,i,i,i,i,i,nt,nt
O=C(CSc1nnc(C2CC2)n1-c1ccccc1)N1CCCC1,i,i,i,i,i,i,nt,nt
O=C(/C=C/c1ccc(OCCCF)cc1)Nc1ccnc(-c2ccncc2)n1,i,i,i,i,i,i,nt,nt
O=C(N/N=C/c1ccc(Br)cc1)c1ccc(Br)o1,14.3,i,i,i,i,i,15.0,i
COc1ccc(C2=NOC(CNC(N)=S)C2)cc1 (stereo not drawn),13.5,4.5,i,i,i,i,15.5,i
C/C(CC(=O)Nc1ccc(Cl)cc1C(F)(F)F)=N\NC(=O)c1cccs1,14,8.6,i,i,i,i,i,i
COCCn1c(C)cc(C(=O)Cn2nc(C(=O)O)c3ccccc3c2=O)c1C,14,i,i,i,i,i,12,i
CCOc1ccc(OCc2cccc(C(=O)Nc3ccc(CN4CCCCC4)cc3)c2)cc1,18,i,i,i,i,i,19,i
COc1ccc(OCc2cc(C(=O)NC3Cc4ccccc4C3)no2)c(Cl)c1,15,i,i,i,i,i,i,i
Cc1cc(C)c[n+](C2=C([O-])c3ccccc3C(=O)/C2=N\S(=O)(=O)c2cccs2)c1,i,i,i,i,i,i,nt,nt
CCN(CC)S(=O)(=O)c1ccc(NC(=O)c2cccs2)cc1,i,i,i,i,i,i,nt,nt
NC(=O)C1CCN(c2nc(-c3ccc4c(c3)OCCCO4)cs2)CC1,16.9,nt,i,nt,i,i,18.1,i
Cc1ccnc(N=Cc2nc(-c3ccccc3Br)oc2O)c1,15.3,i,i,i,i,i,i,i
O=C(Nc1ccccc1C(=O)N/N=C/c1ccncc1)c1ccccc1,14,i,i,i,i,i,12,i
Cc1ccc(C(=O)OCC(=O)NCc2cccs2)c(C)c1,14,i,i,i,i,i,i,i
CCOC(=O)C1C2C=CC3(CN(C4CCCC4)C(=O)C13)O2 (stereo not drawn),i,i,i,i,i,i,nt,nt
SMILES,hgDAF12 agonist,DAX1 inh-1,ssDAF12 agonist,DAX1 inh-2,hcDAF-12 act,NR1D1 modulator,hgDAF12 ag,LXRb DAF12 ctr
Cc1ccc(-c2cc(-c3nnc(SCC(=O)Nc4nccs4)n3N)[nH]n2)cc1,13.3,nt,i,i,i,i,10.4,i
CSCCC(N=C(NS(=O)(=O)c1ccc(Br)cc1)c1ccccc1)C(=O)O (stereo not drawn),i,i,i,i,i,i,nt,nt
Cc1cc(C)c2c(CN(C)Cc3ccccc3)cc(=O)oc2c1,13,nt,i,i,i,i,i,i
Cc1csc2ncc(C(=O)Nc3ccccc3Cl)c(=O)n12,i,i,i,i,i,i,nt,nt
O=Cc1ccc(-c2nc3ccccc3s2)o1,13.6,i,i,i,6.0,i,10.8,i
O=C(NC1CCCC1)C1(C(=O)C2CC2)CC(c2ccccc2C(F)(F)F)=NO1 (stereo not drawn),i,nt,i,i,i,i,nt,nt
c1ccc(N/N=C(\Cc2nc3ccccc3[nH]2)c2ccccc2)cc1,i,i,i,i,i,i,nt,nt
CN(C)S(=O)(=O)c1ccc2nc(NC(=O)c3cccs3)sc2c1,15.1,i,i,3.8,5.6,i,18.7,i
C/C(CC(=O)Nc1cccc(Cl)c1Cl)=N\NC(=O)c1ccccc1N,14,4.2,i,i,i,i,i,i
Cc1occc1C(=O)Nc1ccc(OCc2ccccc2)cc1,14.1,i,i,4.4,i,i,18.6,i
Cc1nn(-c2ccccc2)c(Cl)c1/C=N/NC(N)=O,i,i,i,i,i,i,nt,nt
Cc1ccc(Nc2ncnc3ccccc23)cc1,13.9,i,i,i,i,i,i,i
CCCCNc1nc2c(S(=O)(=O)c3ccccc3)nnn2c2ccccc12,i,i,i,i,i,i,nt,nt
CCC1CCCCN1C(=O)CSc1nnc(-c2ccc(Cl)cc2)o1 (stereo not drawn),i,i,i,i,i,i,nt,nt
Cc1cc(-c2nc3cccnc3s2)ccc1NS(=O)(=O)c1cccs1,13.6,i,i,4.4,6.5,i,12.8,i
O=C(NNC1=C(C(=O)C(F)(F)F)CCC1)c1cccc(O)c1,13.4,i,i,4.3,i,i,i,i
Cc1ccc(OCC(=O)Nc2cccnc2Cl)cc1C,i,i,i,i,i,i,nt,nt
O=C1CN(C(=O)C2CCCCC2)C=CN1CCc1ccccc1Br,i,nt,i,nt,i,i,nt,nt
COc1ccc(N/C=C/C(=O)C(F)(F)F)cc1,i,i,i,i,i,i,nt,nt
COC(=O)C1CN(Cc2ccc(Cl)cc2)CCS(=O)(=O)N1Cc1cn(Cc2ccccc2)nn1 (stereo not drawn),i,nt,i,i,i,i,nt,nt
Cc1ccc(NC(=O)c2ccccc2F)nc1,13.6,i,i,i,i,i,14.3,i
OC[C@H]1O[C@@H](c2nc3ccc(-c4nc(-c5ccc(Br)cc5)no4)cc3[nH]2)C[C@@H]1O,14,nt,i,4.4,i,i,i,i
CC(C)(S)C(N)C(=O)O (stereo not drawn),nt,nt,nt,nt,nt,i,nt,nt
Cc1ccc(NC(=O)/C=C/c2ccc3c(c2)OCO3)nc1,16.7,i,i,i,i,i,13.1,i
O=C(c1ccccc1)c1cnc(-c2ccccc2)s1,16.4,9.3,i,i,i,i,18.0,i
O=C(COCC(=O)N/N=C/c1ccc(F)cc1)N/N=C/c1ccc(F)cc1,i,i,i,i,i,i,nt,nt

# Bioassay records from PubChem.
